Screening results deposited in PubChem by The Scripps Research Institute Molecular Screening Center.
FBW7 activator = human FBW7 E3 ligase activation, primary screen. Q969H0. AlphaScreen FBW7–phospho-cyclin E peptide binding, activator screen. normalized activity (activation), % at 26.1 µM. 0.13% of 650,000 active; in the data active = normalized activity above about 1.9%;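 also: purified mutant Fbw7 with reduced substrate affinity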
GPR151 activ = activates the human receptor GPR151; Q8TDV0; PathHunter beta-arrestin GPR151 cells, luminescence; activation, % at 11.2 µM; 1% of 650,000 active; in the data active = activation above about 4.9%;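 also: 0% = median of compound wells and 100% = cells with positive control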
TEAD-YAP block = TEAD-YAP interaction inhibition; HEK-TIYL cells, TEAD-Gal4/YAP UAS-luciferase luminescence; 1.4% of 640,000 active; inhibition, % at 9.12 µM; in the data active = inhibition above about 32%;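 also: 0% = median of test compound wells and 100% = reference inhibitor wells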
MITF inh = human MITF inhibition, primary screen; inhibition, % at 2.6 µM; 0.91% of 650,000 active; AlphaScreen MITF homodimerization, bead proximity signal; O75030; in the data active = inhibition above about 50%;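 also: 0% = vehicle wells with protein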
Target sequence (O75030 whole entry, looked up): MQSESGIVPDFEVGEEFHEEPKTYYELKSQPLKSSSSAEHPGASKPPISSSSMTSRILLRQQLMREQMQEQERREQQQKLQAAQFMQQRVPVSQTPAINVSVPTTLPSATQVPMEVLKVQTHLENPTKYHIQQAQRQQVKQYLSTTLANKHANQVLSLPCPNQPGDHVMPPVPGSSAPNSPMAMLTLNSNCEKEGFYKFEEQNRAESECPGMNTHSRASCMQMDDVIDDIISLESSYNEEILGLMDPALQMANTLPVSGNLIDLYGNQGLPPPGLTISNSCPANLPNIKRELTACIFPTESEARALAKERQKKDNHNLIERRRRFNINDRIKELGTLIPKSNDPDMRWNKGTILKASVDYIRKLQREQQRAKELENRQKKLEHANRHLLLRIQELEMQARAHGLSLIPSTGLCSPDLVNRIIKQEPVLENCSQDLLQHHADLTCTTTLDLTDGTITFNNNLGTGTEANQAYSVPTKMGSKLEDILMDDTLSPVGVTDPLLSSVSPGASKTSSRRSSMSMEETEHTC
MITF inh conf = human MITF inhibition, confirmation; inhibition, % at 2.6 µM; shares compounds with MITF inh; 16% of 4,700 active; AID 1259372; AlphaScreen MITF homodimerization, biotin/His-MITF beads;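 active = inhibition above a cutoff derived from the DMSO control wells, cut at about 28% in these data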;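 also: 0% = MITF dimer wells with DMSO only; inhibitors lower the bead chemiluminescence by keeping MITF from dimerizing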
AS interf DR = AlphaScreen optical interference, dose response counter-screen; 6% of 480 active; shares compounds with MITF inh; IC50, µM; AlphaScreen optical interference counterscreen, cell-free; call rule not given here
AS interf ctr = counter-screen: compounds optically interfering with AlphaScreen; 7.6% of 4,700 active; LysRS AlphaScreen counterscreen, signal interference, triplicate; inhibition, % at 2.6 µM; shares compounds with MITF inh;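 active = inhibition above a cutoff derived from the DMSO control wells, cut at about 30% in these data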
* = called active by the depositor; . = no result shown. Only some compounds are listed: those with a hit (about 3.5% of all), similar ones and a draw of the others.

SMILES	FBW7 activator	GPR151 activ	TEAD-YAP block	MITF inh	MITF inh conf	AS interf ctr	others
COc1cc(OC)cc(C(=O)Nc2ccc(-c3nc4ccc(C)cc4s3)cc2)c1	0	0	-3	10	.	.
NC(=O)c1sc2nc3c(c(-c4ccco4)c2c1N)CC/C3=C\c1ccco1	0	-2	1	117*	110*	90*
Cc1ncc(CO)c(/C=N/N=C/c2cccc(Cl)c2Cl)c1O	1	-1	8	53*	-4	-4
Cc1ccccc1NC(=O)c1cc2c(C)nn(-c3ccccc3)c2s1	0	2	4	-1	.	.
Cc1ccc(CNC(=O)c2nnc(-c3ccccc3)o2)cc1	0	0	-10	-16	.	.
CCN(CC)CCC(=O)OC1CCCCC1S(=O)(=O)Cc1ccccc1 (centres undefined)	0	0	-6	-3	.	.
CC(C)c1ccc2nc(SCC(=O)NCC3CCCO3)c(C#N)cc2c1 (centres undefined)	0	0	9	66*	11	19
c1ccc(CNc2nc(Nc3cccnc3)nc3nc[nH]c23)cc1	0	3	15	-9	.	.
O=C(CC(NCc1ccccn1)C(=O)O)Nc1cc(Cl)ccc1Cl (centres undefined)	0	1	-6	104*	75*	100*
Clc1cccc(Nc2c3c(nc4ccccc24)CCC3)c1	-1	0	-5	20	.	.
COc1ccc(-c2cc(C(=O)NCc3cccnc3)no2)cc1	0	0	-29	1	.	.
O=c1c2cccnc2n(Cc2cccc(F)c2)c(=O)n1Cc1ccc(F)cc1	0	-1	-6	-5	.	.
COc1ccc(C(=O)Nc2cc(Cl)ccc2C(=O)O)cc1	0	-1	6	15	.	.
COc1cccc(CN(CCN(C)C)Cc2ccccc2)c1OC	0	0	4	52*	-6	-3
O=C(NO)c1ccc(Br)s1	0	0	-7	5	.	.
CCOc1ccccc1Nc1nncc(=O)[nH]1	0	0	11	-3	.	.
CC(=O)Nc1cnn(-c2ccc(C(=O)N3CCC4(C=Cc5ccccc54)CC3)cc2)c1	0	-1	10	13	.	.
CCCN(C(=O)c1ccc(Cl)cc1)c1c(C)n(C)n(-c2ccccc2)c1=O	3.2*	-1	-6	3	.	.
COCCN(Cc1cccc(OC)c1)C(=O)c1nc2ccc(-c3cn[nH]c3)cc2s1	0	1	-9	4	.	.
O=S(=O)(NCC(c1cccs1)S(=O)(=O)c1ccc(Cl)cc1)c1cccs1 (centres undefined)	1	0	6	73*	18	3
c1ccc2sc(CN3CCC(c4nc(-c5ccncc5)no4)C3)nc2c1 (centres undefined)	-1	-1	-9	10	.	.
Cc1c(C(=O)N2CCN(c3ccc(-c4ccccn4)nn3)CC2)cnn1-c1ccccc1	-1	1	-4	75*	96*	101*
CCn1c2ccccc2c2cc(CN3CCN(C(=O)c4ccc(F)cc4)CC3)ccc21	0	4	-14	55*	5	7
CC(NC(=O)C1CCNCC1)c1ccccc1 (centres undefined)	0	0	11	51*	1	12
COc1cccc(/C=N\NC(=O)c2n[nH]c3c2CCC3)c1	0	-1	36*	9	.	.
SMILES	FBW7 activator	GPR151 activ	TEAD-YAP block	MITF inh	MITF inh conf	AS interf ctr	others
CC(=O)c1ccc(OCc2cc(C(=O)NCCN3CCCCC3=O)no2)cc1	0	-1	-1	-4	.	.
Brc1cccc(OCCCn2ccnc2)c1	0	0	4	65*	3	0
Cc1cc2c(c(=O)[nH]1)C(=O)O/C2=C\c1ccco1	-1	0	0	61*	62*	5	AS interf DR=>9.3
O=C(Cc1ccccc1)Nc1cccc(C(=O)OCC(=O)c2ccc([N+](=O)[O-])cc2)c1	0	-1	-15	-7	.	.
O=C(CC1NCCNC1=O)Nc1ccccc1 (centres undefined)	0	0	-1	-7	.	.
Cc1ccc(C)c(CSc2nc(=O)[nH]c3c2CCC3)c1	0	-1	3	14	.	.
O=C(NCc1cccnc1)C1CCN(c2ccc(NC3CCN(Cc4ccccc4)CC3)nn2)CC1	0	0	12	-9	.	.
CS(=O)(=O)N1CCN(Cc2cccnc2)CC1	0	1	-10	67*	0	10
O=C(/C=C/c1ccco1)C1=C(O)C(=O)N(CCCN2CCOCC2)C1c1ccco1 (centres undefined)	0	1	4	79*	60*	-7	AS interf DR=>6.5
C[C@H]1C(=O)N2CCN(C(=O)NCc3ccccc3)C[C@@H]2C(=O)N1C	0	-1	9	76*	73*	-7	AS interf DR=>6.5
COc1ccc(Cl)cc1C(=O)Nc1cc(C)nn1-c1nc2c(c(=O)[nH]1)CCC2	0	-1	8	20	.	.
CCC(Sc1nc2ccsc2c(=O)n1CCC(C)C)C(=O)Nc1ccc2c(c1)OCO2 (centres undefined)	0	-1	-1	-4	.	.
CC1(C)CC(=O)C=C(Nc2sc3c(c2C(N)=O)CCCC3)C1	0	1	10	81*	2	33*
CCOc1ccccc1NS(=O)(=O)c1ccc2c(c1)OCCCO2	0	2	0	57*	-5	-6
Cc1ccccc1OCC(O)CN1CCN(CC(O)COc2ccccc2C)C(C)C1 (centres undefined)	0	-1	3	55*	-6	-5
OCCNc1cc(-c2cccs2)ncn1	0	1	-17	56*	53*	3	AS interf DR=>6
CC1(C)Cc2cccc(OCc3ccc(C(=O)NCc4ccncc4)cc3)c2O1	0	2	15	59*	-11	2
CCS(=O)(=O)NCC(c1cccs1)S(=O)(=O)c1ccc(C)cc1 (centres undefined)	3.2*	3	-2	85*	82*	4	AS interf DR=>6.6
O=C(c1ccncc1)N1CCN(Cc2ccccc2F)CC1	0	-1	-5	78*	3	12
CCC(CC)N1CCN(Cc2ccco2)CC1	0	-1	-5	53*	6	2
CN(C)CCN(C)Cc1ccccc1[N+](=O)[O-]	0	-1	-2	76*	10	17
COc1ccc(NC(=O)CCN2C(=O)c3cccc([N+](=O)[O-])c3C2=O)c(OC)c1	0	-2	-6	10	.	.
O=C(CSCC(=O)N1CCCCC1)Nc1nc(-c2cccs2)cs1	0	-1	-5	10	.	.
Cc1ccc(/C=N/Nc2cccc(C(=O)O)c2)o1	0	-7	12	59*	9	-2
CC(C)N(CCNc1ccnc(NC2CCN(Cc3ccccc3)CC2)n1)C(C)C	0	1	-2	-4	.	.
CCCN1CCN(C(=O)c2nn(-c3cc(OC)cc(OC)c3)c(=O)c3ccccc23)CC1	0	-1	15	65*	-9	-3
